Laboratory results from PubChem BioAssay (NCATS).
Results filed as inconclusive are left out. Activity calls are given as the source filed them. Unless noted, calls follow the shape of the full dose curve.

How the values were obtained:
[1] = qHTS for Inhibitors of the Functional Ribonucleoprotein Complex (vRNP) of Lassa (LASV) Arenavirus: LASV Primary Screen - GLuc reporter signal (AID 1347082; calls by dose curve; tested in HEK293 reporter line; also: nearly all actives have a fitted effect of over 60% in size); settings: LASV minigenome vRNP, Gaussia luciferase reporter; series mostly up to 57.5 µM
[2] = qHTS for Inhibitors of the Functional Ribonucleoprotein Complex (vRNP) of Lassa (LASV) Arenavirus: Viability assay - alamar blue signal for LASV Primary Screen (AID 1347083; calls by dose curve; tested in HEK293 reporter line; also: nearly all actives have a fitted effect of over 80% in size); settings: cell viability, alamar blue fluorescence (LASV minigenome counter-screen); series mostly up to 57.5 µM
[3] = qHTS for Inhibitors of the Functional Ribonucleoprotein Complex (vRNP) of Lymphocytic Choriomeningitis Arenaviruses (LCMV): Viability assay - alamar blue signal for LCMV Primary Screen (AID 1347085; calls by dose curve; tested in HEK293 reporter line; also: nearly all actives have a fitted effect of over 80% in size); settings: alamar blue viability counter-screen, LCMV vRNP screen cells; series mostly up to 57.5 µM
[4] = target: Nucleoprotein (Lymphocytic choriomeningitis virus (strain Armstrong)) (UniProt P09992); experiment: qHTS for Inhibitors of the Functional Ribonucleoprotein Complex (vRNP) of Lymphocytic Choriomeningitis Arenaviruses (LCMV): LCMV Primary Screen - GLuc reporter signal (AID 1347086); settings: LCMV minigenome vRNP cell assay, Gaussia luciferase reporter; series mostly up to 57.5 µM; also: nearly all actives have a fitted effect of over 70% in size
Nucleoprotein (Lymphocytic choriomeningitis virus (strain Armstrong)), sequence (P09992 whole entry, looked up): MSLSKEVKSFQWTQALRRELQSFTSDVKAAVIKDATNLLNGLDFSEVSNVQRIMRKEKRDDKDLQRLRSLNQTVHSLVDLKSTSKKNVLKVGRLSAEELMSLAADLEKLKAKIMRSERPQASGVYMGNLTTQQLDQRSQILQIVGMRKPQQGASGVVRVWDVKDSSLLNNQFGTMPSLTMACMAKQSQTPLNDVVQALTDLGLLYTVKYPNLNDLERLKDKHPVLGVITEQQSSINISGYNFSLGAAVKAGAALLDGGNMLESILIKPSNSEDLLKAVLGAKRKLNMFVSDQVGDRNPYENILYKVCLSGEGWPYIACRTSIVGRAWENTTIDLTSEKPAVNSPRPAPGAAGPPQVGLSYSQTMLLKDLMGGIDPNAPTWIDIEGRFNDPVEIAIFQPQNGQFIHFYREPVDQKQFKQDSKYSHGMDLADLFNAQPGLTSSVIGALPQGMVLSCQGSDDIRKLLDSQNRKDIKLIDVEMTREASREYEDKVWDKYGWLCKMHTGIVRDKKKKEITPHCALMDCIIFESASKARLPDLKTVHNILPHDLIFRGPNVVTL
% is scaled to controls: 0 for no effect and ±100 for the full control effect.

COc1cc2c(cc1O)[C@@H]1Cc3cc(OC)c(OC)cc3C(C2)N1C
inactive: Potency [1] | Potency [2] | Potency [3] | Potency [4]

Cn1c(=O)c2[nH]c(=O)[nH]c2n(C)c1=O
inactive: Potency [1] | Potency [2] | Potency [3] | Potency [4]

CN=CNc1ccc(C)cc1C
inactive: Potency [1] | Potency [2] | Potency [3] | Potency [4]

COC(=O)c1c(C)cc(O)c(C=O)c1O
inactive: Potency [1] | Potency [2] | Potency [3] | Potency [4]

CC(C)NC(=O)NCCCCCCS(C)=O (stereo not given)
inactive: Potency [1] | Potency [2] | Potency [3] | Potency [4]

C=C1[C@H]2C[C@H]3[C@H]4N5C[C@]6(C)CCC[C@]47[C@H]([C@H]2O)[C@]3(C[C@]5(O)[C@H]67)[C@@H]1O
inactive: Potency [1] | Potency [2] | Potency [3] | Potency [4]

COc1cc(C(=O)O[C@@H]2CC3CC[C@]2(C)C3(C)C)ccc1O
inactive: Potency [1] | Potency [2] | Potency [3] | Potency [4]

C#C[C@]1(O)CC[C@@H]2[C@@H]3CCC4=CC(=O)CC[C@@H]4[C@H]3CC[C@@]21CC
inactive: Potency [1] | Potency [2] | Potency [3] | Potency [4]

CCC1(CC)C(=O)NC(=O)N(c2ccccc2)C1=O
inactive: Potency [1] | Potency [2] | Potency [3] | Potency [4]

COc1cc2c3c(c1OC)-c1cc(O)ccc1CC3NCC2 (stereo not given)
inactive: Potency [1] | Potency [2] | Potency [3] | Potency [4]

COC(=O)N1c2ccccc2C23[C@@H]4CN5CCC[C@]6(CCC12C(O)(C6)C4=O)[C@H]53
inactive: Potency [1] | Potency [2] | Potency [3] | Potency [4]

CC1=C[C@H]2[C@]3(O)C(C=C(CO)C[C@]2(O)C1=O)[C@@H]1C(C)(C)[C@]1(O)[C@H](O)[C@H]3C (stereo not given in full)
inactive: Potency [1] | Potency [2] | Potency [3] | Potency [4]

COc1ccc(-c2coc3cc(O[C@@H]4O[C@H](CO)[C@@H](O)[C@H](O)[C@H]4O)c(OC)cc3c2=O)cc1
inactive: Potency [1] | Potency [2] | Potency [3] | Potency [4]

COc1cc2cc(Oc3ccc4ccc(=O)oc4c3)c(=O)oc2cc1OC(C)=O
inactive: Potency [1] | Potency [2] | Potency [3] | Potency [4]

CC1(C)C[C@H](O)[C@@]23C[C@@H](OC2=O)[C@]2(C)C(=CCC4[C@@]5(C)CC[C@H](O)C(C)(C)C5CC[C@]42C)[C@@H]3C1 (stereo not given in full)
inactive: Potency [1] | Potency [2] | Potency [3] | Potency [4]

O=CN1CCCCC1
inactive: Potency [1] | Potency [2] | Potency [3] | Potency [4]

COc1cc2oc(=O)ccc2cc1[C@H](O)[C@@H](O)C(C)(C)O
inactive: Potency [1] | Potency [2] | Potency [3] | Potency [4]

C=C(C)[C@@H]1CC[C@@H](C)C[C@@H]1O
inactive: Potency [1] | Potency [2] | Potency [3] | Potency [4]

C=CC[C@]12C[C@@H](OC)C(=O)C=C1O[C@@H](c1ccc(OC)c(OC)c1)[C@H]2C
inactive: Potency [1] | Potency [2] | Potency [3] | Potency [4]

COC(=O)c1cc(O)c(O)c(O)c1
inactive: Potency [1] | Potency [2] | Potency [3] | Potency [4]

CCOC(=O)[C@H]1O[C@H]1C(=O)N[C@@H](CC(C)C)C(=O)NCCC(C)C
inactive: Potency [1] | Potency [2] | Potency [3] | Potency [4]

C=C[C@H]1[C@H](O[C@@H]2O[C@H](CO)[C@@H](O)[C@H](O)[C@H]2O)OC=C2C(=O)OCC[C@]21O
inactive: Potency [1] | Potency [2] | Potency [3] | Potency [4]

COc1cc2c(c(OC)c1OC)-c1c(cc3c(c1OC)OCO3)C1OC2[C@@H](C)[C@H]1C (stereo not given in full)
inactive: Potency [1] | Potency [2] | Potency [3] | Potency [4]

COC(=O)c1ccc2c(c1O)C(=O)c1ccccc1C2=O
inactive: Potency [1] | Potency [2] | Potency [3] | Potency [4]

C/C=C(/CC[C@@H](C)[C@H]1CC[C@H]2C3=CC[C@H]4[C@H](C)[C@@H](O)CC[C@]4(C)[C@H]3CC[C@]12C)C(C)C
inactive: Potency [1] | Potency [2] | Potency [3] | Potency [4]

CC(C)CC(=O)O
inactive: Potency [1] | Potency [2] | Potency [3] | Potency [4]

CC(C)(C)[N+]([O-])=Cc1ccc(S(=O)(=O)O)cc1S(=O)(=O)O
inactive: Potency [1] | Potency [2] | Potency [3] | Potency [4]

CCC/C=C/CO
inactive: Potency [1] | Potency [2] | Potency [3] | Potency [4]

Cc1ccc2c(c1)C(=O)c1ccccc1C2=O
inactive: Potency [1] | Potency [2] | Potency [3] | Potency [4]

C[C@@H]1CC(=O)[C@H]2CC(CO)=CCC[C@@H]2[C@@]1(C)CC/C(=C/CO)CO
inactive: Potency [1] | Potency [2] | Potency [3] | Potency [4]

O=C(O)c1ccccc1
inactive: Potency [1] | Potency [2] | Potency [3] | Potency [4]

CC(=O)OC[C@H]1O[C@@H](Oc2cc(O)cc3oc(-c4ccc(O)cc4)cc(=O)c23)[C@H](O[C@@H]2O[C@@H](C)[C@H](O)[C@@H](O)[C@H]2O)[C@@H](O)[C@@H]1O
inactive: Potency [1] | Potency [2] | Potency [3] | Potency [4]

CCCCCCCCCCCCC
inactive: Potency [1] | Potency [2] | Potency [3] | Potency [4]

CC1=CCC2C(C1)C2(C)C (stereo not given)
inactive: Potency [1] | Potency [2] | Potency [3] | Potency [4]

C[C@]1(CC/C(=C/CO)CO)[C@H](CO)CC[C@@]23COC(=O)C2=CCC[C@@H]31
inactive: Potency [1] | Potency [2] | Potency [3] | Potency [4]

CCCCC/C=C\C/C=C\C=C\[C@@H](O)C/C=C\CCCC(=O)O
inactive: activity change, negative = inhibition [1] -0.303% [at 0.757 µM] | activity change, negative = reduced viability [2] 9.41% [at 0.757 µM] | activity change, negative = lower viability [3] 16.7% [at 0.757 µM] | activity change, negative = inhibition [4] 14.7% [at 0.757 µM]

C=CC(C)(CCC=C(C)C)OC(=O)c1ccccc1 (stereo not given)
inactive: Potency [1] | Potency [2] | Potency [3] | Potency [4]

CO[C@H]1C=CCCC=CC(=O)O[C@H]([C@H](C)C(=O)CCCC2CC(=O)NC(=O)C2)C(C)=C[C@@H](C)[C@@H]1O
inactive: Potency [1] | Potency [2] | Potency [3] | Potency [4]

OCCC(O)CO (stereo not given)
inactive: Potency [1] | Potency [2] | Potency [3] | Potency [4]

COc1cc(-c2cc(=O)c3c(O)cc(O)cc3o2)ccc1O
inactive: Potency [1] | Potency [2] | Potency [3] | Potency [4]

Cn1c(=O)c(-c2ccccc2)c(O)c2ccccc21
inactive: Potency [1] | Potency [2] | Potency [3] | Potency [4]

COc1c2c(c(C)c3c1C(=O)OC3)O[C@@]1(C)CC[C@@]3(O)C(C)(C)OC(=O)CC[C@]3(C)[C@H]1C2
inactive: Potency [1] | Potency [2] | Potency [3] | Potency [4]

CC1=CC(C/C(C)=C/COc2ccc3ccc(=O)oc3c2)OC1=O (stereo not given)
inactive: Potency [1] | Potency [2] | Potency [3] | Potency [4]

CCOC(=O)c1cc(=O)[nH]c2ccccc12
inactive: Potency [1] | Potency [2] | Potency [3] | Potency [4]

CC1(C)Oc2ccc3ccc(=O)oc3c2[C@@H](O)[C@H]1O
inactive: Potency [1] | Potency [2] | Potency [3] | Potency [4]

COc1cc(C)cc(C(=O)O)c1C1=C(O)c2cccc(O)c2C(=O)C1=O
inactive: Potency [1] | Potency [2] | Potency [3] | Potency [4]

N#CC(=C(N)Sc1ccc(N)cc1)c1ccccc1C(F)(F)F
inactive: Potency [1] | Potency [2] | Potency [3] | Potency [4]

N=C1SC(=Cc2ccc(-c3ccc4c(c3)C(=O)NC4=O)o2)C(=O)N1c1ccc(Br)cc1
inactive: Potency [1] | Potency [2] | Potency [3] | Potency [4]

CCCCC(C)/C=C(C)/C=C(\C)C(=O)NC1=CC(O)(/C=C/C=C/C=C/C(=O)NC2=C(O)CCC2=O)C2OC2C1=O (stereo not given)
inactive: Potency [1] | Potency [2] | Potency [3] | Potency [4]

Cc1cc(O)cc(O[C@H]2OC(CO)[C@H](O)[C@@H](O)[C@H]2O)c1 (stereo not given in full)
inactive: Potency [1] | Potency [2] | Potency [3] | Potency [4]

C/C=C(/C)C(=O)O[C@@H]([C@H](O)c1cc2ccc(=O)oc2cc1OC)C(C)(C)O[C@@H]1O[C@H](CO)[C@@H](O)[C@H](O)[C@H]1O
inactive: Potency [1] | Potency [2] | Potency [3] | Potency [4]

COc1ccc2c(c1)CC1c3c(cc4c(c3-2)OCO4)CC[N+]1(C)[O-] (stereo not given)
inactive: Potency [1] | Potency [2] | Potency [3] | Potency [4]

Fc1ccc(C(c2ccc(F)cc2)N2CCN(CC=Cc3ccccc3)CC2)cc1
inactive: Potency [1] | Potency [2] | Potency [3] | Potency [4]

C/C=C/C=C/CO
inactive: Potency [1] | Potency [2] | Potency [3] | Potency [4]

CCN1CC2(COC(=O)c3ccccc3N)CCC(OC)C34C5CC6C(OC)CC(O)(C5C6OC)C(O)(C(OC)C23)C14 (stereo not given)
inactive: Potency [1] | Potency [2] | Potency [3] | Potency [4]

CCN1C[C@]2(COC)CC[C@H](O)[C@@]34C5C[C@@H]6[C@@H](OC)C[C@@](O)(C5[C@H]6O)[C@](O)([C@@H](OC)C23)[C@@H]14 (stereo not given in full)
inactive: Potency [1] | Potency [2] | Potency [3] | Potency [4]

C=C[C@](C)(O)CC[C@@H]1[C@@]2(C)CCCC(C)(C)[C@@H]2CC[C@@]1(C)O
inactive: Potency [1] | Potency [2] | Potency [3] | Potency [4]

C=C1C2CC[C@]3(CCC4[C@@]5(C)CCC[C@@]4(CN(CCO)C5)[C@@H]3C2)[C@@H]1O (stereo not given in full)
inactive: Potency [1] | Potency [2] | Potency [3] | Potency [4]

NC1=N[C@H](O)[C@H]2C3O[C@]4(O)O[C@H](C(O)[C@@]2(N1)[C@@H]4O)C3(O)CO (stereo not given in full)
inactive: Potency [1] | Potency [2] | Potency [3] | Potency [4]

CC(=O)O[C@H]1C[C@@H]2CC[C@@]1(C)C2(C)C
inactive: Potency [1] | Potency [2] | Potency [3] | Potency [4]
